Screens (PubChem)
Luc counter – Counterscreen for Luciferase (Kinase-Glo TM) Inhibition; Luciferin 4-monooxygenase (Photuris pensylvanica), Q27757; AID 1379, 2008; actives 0.28% (n = 200,000); Kinase-Glo luciferase, ATP luminescence, 8 min; Potency, µM (doses to about 38.3 µM), for the others: at the highest dose activity change, negative = inhibition, hits mostly inhibitors; also: % is scaled to controls: 0 for no effect and ±100 for the full control effect; nearly all actives have a fitted effect of over 60% in size
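Kinase-Glo luciferase light output from ATP and luciferin was measured with 10 uM ATP, within the enzyme's linear range. Buffer: 50 mM imidazole pH 7.2, 50 mM KCl, 7 mM MgCl2, 0.01% Tween 20, 0.05% BSA; luminescence read after 8 min at ambient temperature.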
NPC1 promoter act – qHTS Assay for NPC1 Promoter Activators | Huh7 NPC1 promoter luciferase reporter, 24 h | Potency, µM (doses to about 9.22 µM), without a hit: top-dose activation, usual class: activators | actives 2.4% (n = 320,000) | AID 485313, 2010; also: % of control where 0% means no effect; nearly all actives have a fitted effect of over 60% in size
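Huh7 reporter cells (NPC1 promoter driving luciferase) are dosed with compound for 24 h at 37 °C, 5% CO2; luciferase detection reagent is then added and luminescence measured after 10 min at ambient temperature.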
ELG1 genotoxic – qHTS screen for small molecules that induce genotoxicity in human embryonic kidney (HEK293T) cells expressing luciferase-tagged ELG1; actives 1.3% (n = 330,000); Potency, µM (series often up to 46 µM), for the others: top-dose activity change, positive = activation, most hits filed as activators; HEK293T ELG1-luciferase reporter, luminescence, 16 h; AID 504466, 2011; also: % of control where 0% means no effect; nearly all actives have a fitted effect of over 60% in size
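16 hr compound incubation (37 °C, 5% CO2) of HEK293T cells carrying luciferase-tagged ELG1; luciferase then measured by ONE-Glo luminescence after 30 min at RT.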
Rab9 prom act – qHTS Assay for Rab9 Promoter Activators. Huh7 Rab9 promoter-luciferase reporter, luminescence, 24 h. Potency, µM (highest dose often 9.22 µM), inactives show top-dose activation, negative = inhibition, actives largely listed as activators. actives 2.8% (n = 320,000); also: % of control where 0% means no effect; nearly all actives have a fitted effect of over 60% in size
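Rab9 promoter-driven luciferase in stably transfected Huh7 cells; 1500 cells/well rested 2 h, exposed to compound in DMSO for 24 h at 37 °C, 5% CO2. Luminescence read 10 min after adding luciferase reagent at ambient temperature.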
SMN2 splice enh – qHTS Assay for Enhancers of SMN2 Splice Variant Expression | HEK293 SMN2-luciferase splicing reporter, luminescence, 30-36 h | Potency, µM (titrated, usually from 46.1 µM), for the others: at the highest dose activity change, positive = activation, most hits filed as activators | actives 2.8% (n = 210,000) | AID 1458, 2008; also: % of control where 0% means no effect; nearly all actives have a fitted effect of over 55% in size
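qHTS luciferase splicing reporter: luminescence rises when SMN2 exon 7 is included in transfected HEK293 cells. Compound exposure lasted 30-36 h at 37C, with 4.5 mM final sodium butyrate as control, followed by a ONE-Glo read.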
FLuc modulator – qHTS profiling assay for firefly luciferase inhibitor/activator using purifed enzyme and Km concentrations of substrates (counterscreen for miR-21 project); purified FLuc, Km substrates, luminescence inhibition; Potency, µM (highest dose often 57.5 µM), inactives show at the highest dose activity change, negative = inhibition, hits mostly inhibitors; actives 6.9% (n = 360,000);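 also: plate controls were vehicle for no effect and reference inhibitor for full effect; nearly all actives have a fitted effect of over 55% in size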
Target sequence (P08659 whole entry, looked up): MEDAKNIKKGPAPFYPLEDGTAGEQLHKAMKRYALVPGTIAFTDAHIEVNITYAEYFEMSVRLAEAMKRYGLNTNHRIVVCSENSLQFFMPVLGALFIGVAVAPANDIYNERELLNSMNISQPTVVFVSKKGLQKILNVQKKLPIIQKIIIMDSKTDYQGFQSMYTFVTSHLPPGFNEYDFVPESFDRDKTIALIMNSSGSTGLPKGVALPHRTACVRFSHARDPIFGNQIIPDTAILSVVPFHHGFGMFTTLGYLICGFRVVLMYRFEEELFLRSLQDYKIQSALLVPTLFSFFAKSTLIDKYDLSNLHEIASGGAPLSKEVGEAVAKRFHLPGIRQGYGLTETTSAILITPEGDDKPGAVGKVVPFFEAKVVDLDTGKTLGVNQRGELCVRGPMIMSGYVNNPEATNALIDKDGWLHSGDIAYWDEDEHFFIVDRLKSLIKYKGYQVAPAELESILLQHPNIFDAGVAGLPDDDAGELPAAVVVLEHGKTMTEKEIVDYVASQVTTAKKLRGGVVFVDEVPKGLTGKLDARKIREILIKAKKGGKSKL
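Purified P. pyralis luciferase, 10 nM final, with Km-level 10 uM D-luciferin and 10 uM ATP in 50 mM Tris acetate pH 7.5, 10 mM Mg acetate, 0.01% Tween-20, 0.05% BSA; 6-point qHTS titration about 60 µM downward; luminescence read.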
Numbers without * were called inactive; ? = inconclusive; · = no result shown; [ ] = another dose, or the depositor's remark. This is a sample that favours compounds with a hit; in the whole collection about 7.3% have one here. Calls follow the shape of the dose curve; as a rule, active = well fitted curve in the direction sought with a large enough effect; inconclusive = small, poorly fitted or top-dose-only effect, or another doubt; inactive = no such curve, though single readings can be large; an effect the other way counts as inactive or inconclusive. Potency is read from the fitted curve at half-maximal effect.

SMILES | Luc counter | NPC1 promoter act | ELG1 genotoxic | Rab9 prom act | SMN2 splice enh | FLuc modulator
CC(=O)Nc1ccc(NC(=O)CCCn2nc(C)c3sc4ccccc4c3c2=O)cc1 | · | · | · | · | · | -6%
Cc1cc(C)c(S(=O)(=O)NCC(c2ccco2)N2CCOCC2)c(C)c1 (stereo unspecified) | · | · | · | · | · | 4%
Cc1ccc(NC(=O)C2CCN(c3cc(C)nc4c(-c5ccc(Cl)cc5)c(C)nn34)CC2)c(C)c1 | · | · | · | · | -2% | -2%
O=C(c1ccc(Cl)cc1)c1nnc(-c2ccncc2)o1 | 5% | 12% | 2% | 14% | -17% | ?
Cc1ccc2nc(-c3cccc(NC(=O)CSc4ccc(Cl)cc4)c3)oc2c1 | · | · | · | · | ? | 1.7µM*
Cc1cccc(N2CCN(C(=O)c3cnn(-c4ccccc4Cl)c3C3CCN(C(=O)OC(C)(C)C)CC3)CC2C)c1 (stereo unspecified) | · | · | · | · | · | 4%
CCOc1ccc(Sc2cc(C(=O)NCCc3ccc(OC)c(OC)c3)c3ccccc3n2)cc1 | · | · | · | · | · | -2%
O=C/C(=C\Nc1ccccn1)c1nc2ccccc2o1 | -4% | 13% | 1% | 5% | 25% | 13µM*
CN(CC(=O)O)Cc1nc2ccccc2[nH]1 | -4% | 1% | ? | -3% | 1% | 21µM*
Cc1cccc(C(=O)OCC(=O)N2CCc3ccccc3C2)c1O | · | · | -4% | · | · | ·
O=C(NCCc1nc2ccccc2[nH]1)c1ccc(F)cc1 | -2% | -4% | -2% | -1% | · | 11%
COc1ccc(NC(=O)Nc2ccc3nonc3c2)cc1 | · | ? | 3% | 3.5µM* | · | ?
CC1(OC(=O)c2cnc3ccccc3n2)C(=O)C=C2C=C(c3ccsc3)OC=C2C1=O (stereo unspecified) | 0% | · | · | · | 7% | ·
Cn1c(N)c(C(=O)/C=C/c2ccccc2)c(=O)[nH]c1=O | · | ? | ? | ? | · | 17µM*
O=C(O)c1ccc(CNCc2ccccc2Cl)s1 | · | · | · | · | -2% | -17%
O=C1CC2(CCCC2)CC(=O)N1CCNC[C@H]1COc2ccccc2O1 | 1% | · | · | · | · | ·
COc1ccc(-c2nc3cc(NC(=O)COc4ccc(C)c(C)c4)ccc3o2)cc1 | · | · | · | · | · | 6%
O=Cc1cccc(OCc2cccc3ccccc23)c1 | · | 2.8µM* | ? | 4µM* | · | 27µM*
CC(=O)Cc1nsc(NC(=O)c2ccc(-c3ccccc3Cl)o2)n1 | -1% | 4% | ? | 8% | 11µM* | 11µM*
Cc1cccc2nc(CSc3ncccc3C(=O)O)cn12 | 0% | -3% | 5% | 1% | 3% | 27µM*
CCOC(=O)c1sc(=N)n(-c2ccc(OC)cc2)c1C | -2% | 30% | ? | 26% | 14% | 19µM*
O=C(Nc1nc2ccccc2[nH]1)NC1CCCCC1 | · | 0.45µM* | 2.6µM* | 0.4µM* | · | 1.5µM*
N#C/C(C(N)=O)=c1/ccc2c(c1)N1C3=C(CCCC3)CC3CCCCC31N=2 (stereo unspecified) | ? | -10% | -28% | -6% | -15% | 8.5µM*
Cc1ccc2nc(-c3cccc(N)c3)[nH]c2c1 | 10µM* | 0.79µM* | ? | 1.6µM* | 2.2µM* | 0.95µM*
CS(=O)(=O)N1CCC2(CCCN(c3cccc(-c4ccccc4)c3)C2)CC1 | 0% | · | · | · | -9% | ·
O=C(NC(=S)Nc1ncc(Br)cc1Br)c1ccccc1 | · | ? | ? | 11% | · | 21µM*
c1ccn2cc(-c3ccc4c(c3)OCO4)cc2c1 | -19% | ? | ? | 3.2µM* | 13µM* | 3.4µM*
